Source: PubChem BioAssay (EPA / NIEHS)
Results filed as inconclusive are left out. Active and inactive are the calls of the source. Rule for the calls, unless noted: active = hit-call score of the fitted dose curve at least 0.9, where 1 is the maximum; inactive = score below 0.9.

Experiments:
[1] = ATG_NFI_CIS: Attagene CIS-FACTORIAL HepG2 Assay for human Nuclear Factor I (NFI) (AID 2282989); conditions: HepG2 cis-regulatory reporter, NFI response element transcription; actives raise or lower the signal
How it was run: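 Multiplexed cis-reporter system in human HepG2 cells reports native TF activity as reporter mRNA induction 24 h post-dose. Fragments labelled with 6-FAM, HpaI-digested and resolved by capillary electrophoresis; activity fitted both directions versus DMSO.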

[2] = target: Myc proto-oncogene protein (Homo sapiens) (UniProt P01106); experiment: ATG_Myc_CIS: Attagene CIS-FACTORIAL HepG2 Assay for human Myelocytomatosis (Myc) Proto-Oncogene Transcription Factor (AID 2282990); conditions: HepG2, Attagene cis-reporter transcription factor activity; actives raise or lower the signal
Myc proto-oncogene protein (Homo sapiens), sequence (P01106 whole entry, looked up): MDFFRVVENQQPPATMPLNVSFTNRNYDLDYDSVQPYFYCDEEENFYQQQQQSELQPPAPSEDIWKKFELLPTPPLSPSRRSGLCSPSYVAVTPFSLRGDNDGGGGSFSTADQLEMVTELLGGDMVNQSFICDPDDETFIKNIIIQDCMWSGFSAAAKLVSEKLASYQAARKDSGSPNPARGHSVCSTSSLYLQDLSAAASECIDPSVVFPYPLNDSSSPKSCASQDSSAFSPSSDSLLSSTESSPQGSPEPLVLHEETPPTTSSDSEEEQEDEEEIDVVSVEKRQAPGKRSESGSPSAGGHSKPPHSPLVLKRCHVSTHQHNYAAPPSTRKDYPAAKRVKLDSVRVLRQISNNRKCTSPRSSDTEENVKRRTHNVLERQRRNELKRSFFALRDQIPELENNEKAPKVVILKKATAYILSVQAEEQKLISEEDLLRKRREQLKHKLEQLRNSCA
How it was run: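 HepG2 cells transiently transfected with multiple cis-promoter-driven reporter transcription units, so endogenous TF activity is read. After 24 h compound exposure, reporter mRNA was quantified by RT-PCR, 6-FAM labelling, HpaI digestion and capillary electrophoresis; bidirectional fit versus DMSO.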

[3] = ATG_NF_kB_CIS: Attagene CIS-FACTORIAL HepG2 Assay for human Nuclear Factor Kappa B (NF-kB) (AID 2282991); conditions: HepG2 Attagene cis-factorial NF-kB reporter mRNA; actives raise or lower the signal
How it was run: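 Read-out: reporter transcript levels quantified by RT-PCR plus capillary electrophoresis of 6-FAM-labelled, HpaI-cut fragments. Transfected HepG2 cells, 24 h compound exposure, endogenous NF-kB-driven cis element; gain or loss scored versus DMSO.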

[4] = ATG_NRF2_ARE_CIS: Attagene CIS-FACTORIAL HepG2 Assay for human Nuclear Factor Erythroid 2 Related Factor 2 (NFR2) response to Antioxidant Response Elements (ARE) (AID 2282992); conditions: HepG2 Attagene ARE/NRF2 reporter, transcription factor activity; actives raise or lower the signal;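 for AC50: reporter mRNA level measured by RT-PCR and capillary electrophoresis fluorescence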
How it was run: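 Readout: reporter mRNA quantified by RT-PCR plus FAM-labelled primer extension, HpaI digestion and capillary electrophoresis, 24 h after dosing transfected HepG2 cells. Gain or loss of signal is fitted bidirectionally against DMSO baseline.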

[5] = ATG_Oct_MLP_CIS: Attagene CIS-FACTORIAL HepG2 Assay for human Octamer-Binding Transcription Factor (Oct) (AID 2282993); conditions: HepG2 Attagene cis-factorial Oct reporter, mRNA; actives raise or lower the signal
How it was run: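 After 24 h compound exposure, transfected HepG2 cells were lysed for total RNA; reporter-specific cDNA was PCR-amplified, fluorescently labelled and sized by capillary electrophoresis. Bidirectional curve fitting used DMSO as baseline.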

[6] = BSK_3C_TissueFactor: BioMAP Diversity Plus: 3C Assay for Tissue Factor Biomarker Activity (AID 2282997); conditions: BioMAP 3C HUVEC, tissue factor biomarker readout; actives raise or lower the signal
How it was run: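 HUVEC, 3C system, 24 h post-dose; Tissue Factor by ELISA; bidirectional fit vs DMSO baseline.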

[7] = BSK_3C_uPAR: BioMAP Diversity Plus: 3C Assay for Urokinase-type plasminogen activator receptor (uPAR) Biomarker Activity (AID 2282998); conditions: BioMAP 3C HUVEC, uPAR biomarker ELISA; actives raise or lower the signal
How it was run: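 Values derive from bidirectional curve fitting relative to DMSO, which served as baseline of activity. uPAR was measured by ELISA in human umbilical vein endothelial primary cultures 24 h after compound addition.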

[8] = BSK_3C_VCAM1: BioMAP Diversity Plus: 3C Assay for Vascular cell adhesion molecule 1 (VCAM1) Biomarker Activity (AID 2282999); conditions: BioMAP 3C HUVEC, VCAM1 ELISA, cytokine-stimulated; actives raise or lower the signal
How it was run: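 Vascular primary endothelium (human umbilical vein) was exposed to chemicals and assayed 24 h later. VCAM-1 levels came from ELISA, with DMSO serving as baseline for bidirectional fitting.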

[9] = BSK_4H_Eotaxin3: BioMAP Diversity Plus: 4H Assay for Eotaxin 3 Biomarker Activity (AID 2283000); conditions: primary human endothelial cells (HUVEC); actives raise or lower the signal;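 note: CCL26 protein level quantified by ELISA in parallel with SRB cytotoxicity check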
How it was run: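 Readout is Eotaxin-3 (CCL26) level by ELISA in primary human umbilical vein endothelial cells harvested 24 h after chemical exposure; activity fitted in both directions against DMSO control.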

[10] = target: human Peroxisome Proliferator-activated Receptor alpha (PPARa), PPARA (gene 5465) (UniProt Q07869); experiment: ATG_PPARa_TRANS: Attagene TRANS-FACTORIAL HepG2 Assay for human Peroxisome Proliferator-activated Receptor alpha (PPARa) (AID 2283001; active = hit-call score of the fitted dose curve at least 0.9, where 1 is the maximum;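 for AC50: potency for gain of reporter signal over DMSO so agonist or activator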)
human Peroxisome Proliferator-activated Receptor alpha (PPARa), PPARA (gene 5465), sequence (Q07869 whole entry, looked up): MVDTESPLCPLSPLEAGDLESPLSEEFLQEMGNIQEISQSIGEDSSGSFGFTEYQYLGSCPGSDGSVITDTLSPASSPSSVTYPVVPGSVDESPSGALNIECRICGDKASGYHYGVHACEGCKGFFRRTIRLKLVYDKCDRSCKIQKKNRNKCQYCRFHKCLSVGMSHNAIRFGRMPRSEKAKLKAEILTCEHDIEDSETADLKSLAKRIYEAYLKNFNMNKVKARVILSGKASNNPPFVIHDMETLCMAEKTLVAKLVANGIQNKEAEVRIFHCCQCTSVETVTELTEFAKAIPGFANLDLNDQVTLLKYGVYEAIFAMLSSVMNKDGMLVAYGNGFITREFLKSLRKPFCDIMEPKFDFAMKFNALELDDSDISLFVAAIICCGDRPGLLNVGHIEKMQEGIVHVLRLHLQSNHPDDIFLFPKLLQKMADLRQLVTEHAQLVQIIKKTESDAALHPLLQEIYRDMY
How it was run: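 Cells (HepG2) are transfected with multiple reporter transcription units, exposed to chemical for 24 h, then total RNA is reverse-transcribed and amplified. Labelled products are quantified by capillary electrophoresis; induction is referenced to DMSO.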

[11] = target: human Peroxisome Proliferator-activated Receptor delta (PPARd), PPARD (gene 5467) (UniProt Q03181); experiment: ATG_PPARd_TRANS: Attagene TRANS-FACTORIAL HepG2 Assay for human Peroxisome Proliferator-activated Receptor delta (PPARd) (AID 2283002; active = hit-call score of the fitted dose curve at least 0.9, where 1 is the maximum)
human Peroxisome Proliferator-activated Receptor delta (PPARd), PPARD (gene 5467), sequence (Q03181 whole entry, looked up, the tested form may be a part): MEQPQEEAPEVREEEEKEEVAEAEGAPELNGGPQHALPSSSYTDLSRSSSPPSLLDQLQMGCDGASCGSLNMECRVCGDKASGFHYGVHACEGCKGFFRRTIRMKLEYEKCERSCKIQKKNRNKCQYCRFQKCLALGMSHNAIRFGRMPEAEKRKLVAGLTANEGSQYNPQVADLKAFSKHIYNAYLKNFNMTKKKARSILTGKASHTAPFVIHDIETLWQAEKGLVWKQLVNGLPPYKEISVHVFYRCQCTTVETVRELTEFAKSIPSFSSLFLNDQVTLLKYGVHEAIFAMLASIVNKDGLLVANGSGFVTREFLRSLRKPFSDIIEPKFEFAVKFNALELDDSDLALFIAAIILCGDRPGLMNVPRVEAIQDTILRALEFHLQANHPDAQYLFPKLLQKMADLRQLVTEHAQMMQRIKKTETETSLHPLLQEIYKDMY
How it was run: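 HepG2 cells transiently transfected with multiplexed GAL4-UAS reporter units and exogenous chimeric NR-Gal4 proteins; 24 h compound exposure. Reporter mRNA measured by RT-PCR, 6-FAM labelling, HpaI digestion and capillary electrophoresis; gain of signal versus DMSO.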

[12] = read-out: Intercellular Adhesion Molecule 1 (ICAM1), ICAM1 (gene 3383); experiment: BSK_3C_ICAM1: BioMAP Diversity Plus: 3C Assay for Intercellular Adhesion Molecule 1 (ICAM1) Biomarker Activity (AID 2283003); conditions: primary human endothelial cells (HUVEC); actives raise or lower the signal
How it was run: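 Chemicals are dosed onto primary human umbilical vein endothelium (3C system). After 24 h, ICAM-1 is measured by ELISA, and responses are fitted bidirectionally relative to DMSO.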

[13] = target: Retinoic acid receptor alpha (Homo sapiens) (UniProt P10276); experiment: ATG_RARa_TRANS: Attagene TRANS-FACTORIAL HepG2 Assay for human Retinoic Acid Receptor alpha (RARa) (AID 2283005; active = hit-call score of the fitted dose curve at least 0.9, where 1 is the maximum)
Retinoic acid receptor alpha (Homo sapiens), sequence (P10276 whole entry, looked up, the tested form may be a part): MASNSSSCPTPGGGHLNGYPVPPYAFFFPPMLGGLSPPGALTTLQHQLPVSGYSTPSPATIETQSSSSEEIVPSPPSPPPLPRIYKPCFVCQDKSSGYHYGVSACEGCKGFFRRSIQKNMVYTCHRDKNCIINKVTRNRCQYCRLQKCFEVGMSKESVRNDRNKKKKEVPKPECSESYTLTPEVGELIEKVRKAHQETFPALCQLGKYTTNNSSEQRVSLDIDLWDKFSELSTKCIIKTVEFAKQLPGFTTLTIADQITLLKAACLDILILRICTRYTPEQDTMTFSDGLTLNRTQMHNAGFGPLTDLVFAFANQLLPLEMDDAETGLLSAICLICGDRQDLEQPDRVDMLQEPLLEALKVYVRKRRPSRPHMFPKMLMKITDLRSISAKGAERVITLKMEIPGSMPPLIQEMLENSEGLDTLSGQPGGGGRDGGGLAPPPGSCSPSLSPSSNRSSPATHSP
How it was run: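 HepG2 cells transiently transfected with multiple reporter units expressing chimeric RARα-GAL4 fusion, with GAL4-UAS-driven reporters. After 24 h compound exposure, reporter mRNA induction quantified by RT-PCR and capillary electrophoresis with fluorescent labeling; gain-of-signal fitted relative to DMSO control.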

[14] = BSK_3C_Proliferation: Cell Proliferation Assessment in the BioMAP Diversity Plus: 3C Assay (AID 2283006); conditions: primary human endothelial cells (HUVEC);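 for AC50: potency may reflect either rise or fall in cell number versus DMSO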
How it was run: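 Cells (human umbilical vein endothelial, sub-confluent) receive test chemical; after 48 h they are fixed in 10% trichloroacetic acid, stained with 0.1% SRB and read at 560 nm. Activity is referenced to DMSO, fitting increases and decreases.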

[15] = target: Peroxisome proliferator-activated receptor gamma (Homo sapiens) (UniProt P37231); experiment: ATG_PPARg_TRANS: Attagene TRANS-FACTORIAL HepG2 Assay for human Peroxisome Proliferator-activated Receptor-gamma (PPARg) (AID 2283007; active = hit-call score of the fitted dose curve at least 0.9, where 1 is the maximum)
Peroxisome proliferator-activated receptor gamma (Homo sapiens), sequence (P37231 whole entry, looked up, the tested form may be a part): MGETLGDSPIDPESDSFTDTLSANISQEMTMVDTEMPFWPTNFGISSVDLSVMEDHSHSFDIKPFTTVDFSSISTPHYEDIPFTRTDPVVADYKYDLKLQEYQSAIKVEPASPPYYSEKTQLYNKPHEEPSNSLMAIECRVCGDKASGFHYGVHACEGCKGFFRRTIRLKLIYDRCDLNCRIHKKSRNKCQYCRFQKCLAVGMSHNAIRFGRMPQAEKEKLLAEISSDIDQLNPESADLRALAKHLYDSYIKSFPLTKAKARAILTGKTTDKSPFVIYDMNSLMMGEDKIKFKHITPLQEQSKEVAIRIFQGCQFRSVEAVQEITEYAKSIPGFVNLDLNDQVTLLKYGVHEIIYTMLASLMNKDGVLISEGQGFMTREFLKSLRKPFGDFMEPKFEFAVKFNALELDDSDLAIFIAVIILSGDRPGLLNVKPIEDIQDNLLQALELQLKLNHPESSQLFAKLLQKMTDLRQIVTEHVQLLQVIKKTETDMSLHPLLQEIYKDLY
How it was run: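 Read-out: reporter mRNA induction, detected by fluorescence after RT-PCR and capillary electrophoresis. Transiently transfected human HepG2 liver cells carrying a chimeric NR-Gal4 construct were dosed for 24 h; activity was fitted upward relative to DMSO.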

[16] = target: human Retinoic Acid Receptor gamma (RARg), RARG (gene 5916) (UniProt P13631); experiment: ATG_RARg_TRANS: Attagene TRANS-FACTORIAL HepG2 Assay for human Retinoic Acid Receptor gamma (RARg) (AID 2283009; active = hit-call score of the fitted dose curve at least 0.9, where 1 is the maximum)
human Retinoic Acid Receptor gamma (RARg), RARG (gene 5916), sequence (P13631 whole entry, looked up, the tested form may be a part): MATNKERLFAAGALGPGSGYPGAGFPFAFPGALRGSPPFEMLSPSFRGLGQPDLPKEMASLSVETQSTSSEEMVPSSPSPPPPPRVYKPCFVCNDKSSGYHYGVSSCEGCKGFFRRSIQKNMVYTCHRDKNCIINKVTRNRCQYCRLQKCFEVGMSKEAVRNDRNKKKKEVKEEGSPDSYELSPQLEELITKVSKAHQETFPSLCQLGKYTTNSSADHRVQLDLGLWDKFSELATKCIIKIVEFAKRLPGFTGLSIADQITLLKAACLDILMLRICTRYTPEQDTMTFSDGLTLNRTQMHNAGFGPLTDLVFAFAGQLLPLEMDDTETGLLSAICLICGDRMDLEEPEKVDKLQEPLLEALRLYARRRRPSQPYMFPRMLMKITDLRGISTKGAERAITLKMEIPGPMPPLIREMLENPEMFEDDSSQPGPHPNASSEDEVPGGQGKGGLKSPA
How it was run: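 TRANS format measured activity of exogenous NR-GAL4 fusion (RARg) in transfected HepG2 liver cells after 24 h dosing. Induced reporter RNA was detected by RT-PCR/capillary electrophoresis fluorescence, analysed in the positive direction against DMSO.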

[17] = target: Nuclear receptor subfamily 1 group I member 2 (Homo sapiens) (UniProt O75469); experiment: ATG_PXR_TRANS: Attagene TRANS-FACTORIAL HepG2 Assay for human Pregnane X Receptor (PXR) (AID 2283008; active = hit-call score of the fitted dose curve at least 0.9, where 1 is the maximum)
Nuclear receptor subfamily 1 group I member 2 (Homo sapiens), sequence (O75469 whole entry, looked up, the tested form may be a part): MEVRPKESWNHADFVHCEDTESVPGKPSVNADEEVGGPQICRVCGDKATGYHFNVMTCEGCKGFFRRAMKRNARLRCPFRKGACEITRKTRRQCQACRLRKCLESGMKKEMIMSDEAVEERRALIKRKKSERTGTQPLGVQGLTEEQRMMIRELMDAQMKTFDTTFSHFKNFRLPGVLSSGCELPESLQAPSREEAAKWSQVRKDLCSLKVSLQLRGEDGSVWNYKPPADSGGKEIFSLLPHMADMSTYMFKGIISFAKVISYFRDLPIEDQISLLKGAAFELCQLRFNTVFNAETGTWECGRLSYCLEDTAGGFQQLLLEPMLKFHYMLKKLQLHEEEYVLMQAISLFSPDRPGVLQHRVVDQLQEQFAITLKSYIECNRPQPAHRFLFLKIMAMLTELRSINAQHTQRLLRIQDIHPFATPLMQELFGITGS
How it was run: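 Trans-factorial format: exogenous NR-Gal4 fusion activity, not endogenous factor, in transfected human HepG2 liver cells. After 24 h dosing, RNA isolated, reverse-transcribed, amplified and resolved by capillary electrophoresis; induction scored versus DMSO.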

[18] = target: Cellular tumor antigen p53 (Homo sapiens) (UniProt P04637); experiment: ATG_p53_CIS: Attagene CIS-FACTORIAL HepG2 Assay for human p53 Transcription Factor (AID 2282994); conditions: HepG2 p53 cis-element reporter, Attagene mRNA; actives raise or lower the signal
Cellular tumor antigen p53 (Homo sapiens), sequence (P04637 whole entry, looked up): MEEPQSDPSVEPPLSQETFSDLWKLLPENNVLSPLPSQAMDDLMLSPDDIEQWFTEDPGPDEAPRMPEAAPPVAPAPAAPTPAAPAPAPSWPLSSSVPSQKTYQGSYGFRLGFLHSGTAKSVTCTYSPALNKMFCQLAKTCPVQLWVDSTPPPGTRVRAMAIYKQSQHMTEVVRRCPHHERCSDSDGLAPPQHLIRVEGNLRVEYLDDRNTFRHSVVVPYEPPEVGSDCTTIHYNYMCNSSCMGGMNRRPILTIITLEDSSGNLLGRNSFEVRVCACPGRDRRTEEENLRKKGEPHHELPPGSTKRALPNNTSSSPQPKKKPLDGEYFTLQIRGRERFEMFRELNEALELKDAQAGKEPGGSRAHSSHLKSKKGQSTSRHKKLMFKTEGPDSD
How it was run: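 Read-out: reporter mRNA by RT-PCR plus capillary electrophoresis with fluorescence detection. Human HepG2 liver cells carried transfected multi-reporter cis-element constructs, dosed 24 h. Gain or loss of signal fitted bidirectionally against DMSO control.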

[19] = target: human Retinoic Acid Receptor beta (RARb), RARB (gene 5915) (UniProt P10826); experiment: ATG_RARb_TRANS: Attagene TRANS-FACTORIAL HepG2 Assay for human Retinoic Acid Receptor beta (AID 2283004; active = hit-call score of the fitted dose curve at least 0.9, where 1 is the maximum)
human Retinoic Acid Receptor beta (RARb), RARB (gene 5915), sequence (P10826 whole entry, looked up, the tested form may be a part): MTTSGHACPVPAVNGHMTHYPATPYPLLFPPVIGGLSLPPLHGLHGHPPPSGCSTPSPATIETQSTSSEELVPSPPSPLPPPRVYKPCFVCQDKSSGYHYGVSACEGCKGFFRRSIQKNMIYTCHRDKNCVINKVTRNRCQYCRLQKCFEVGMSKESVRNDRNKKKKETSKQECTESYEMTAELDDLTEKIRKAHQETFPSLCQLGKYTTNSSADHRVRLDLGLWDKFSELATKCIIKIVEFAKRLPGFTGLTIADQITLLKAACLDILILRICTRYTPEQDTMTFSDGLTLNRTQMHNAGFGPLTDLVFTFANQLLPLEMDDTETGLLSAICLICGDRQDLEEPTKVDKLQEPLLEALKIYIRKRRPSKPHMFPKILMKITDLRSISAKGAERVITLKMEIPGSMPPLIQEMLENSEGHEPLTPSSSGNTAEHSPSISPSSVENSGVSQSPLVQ
How it was run: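 Readout is reporter mRNA induction: RNA reverse-transcribed, PCR-amplified, FAM-labelled, HpaI-cut and resolved by capillary electrophoresis. Transiently transfected HepG2 cells carrying exogenous NR–Gal4 chimeras were dosed for 24 h; activity fitted upward relative to DMSO.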

Measured: AC50

C=CC(F)(F)C(F)(F)C(F)(F)C(F)(F)C(F)(F)C(F)(F)C(F)(F)C(F)(F)F
not listed: [17] | [18] | [19]
inactive: all other assays above

CCCCC(CC)COP(=O)(O)OCC(CC)CCCC (stereo not drawn)
active: [4] 26.6 µM | [10] 16.5 µM | [14] 36 µM | [15] 7.51 µM | [17] 15.4 µM
inactive: [2] | [6] | [7] | [8] | [9] | [12]

FC(F)(Br)C(F)(F)C(F)(F)C(F)(F)C(F)(F)C(F)(F)Br
not listed: [1] | [10] | [13] | [16] | [19]
inactive: all other assays above

CCO[Si](CCC(F)(F)C(F)(F)C(F)(F)C(F)(F)C(F)(F)C(F)(F)F)(OCC)OCC
not listed: [1] | [13] | [18] | [19]
inactive: all other assays above

CCCCCCCCC(F)(F)C(F)(F)C(F)(F)C(F)(F)C(F)(F)C(F)(F)F
not listed: [1] | [5] | [17]
inactive: all other assays above

CCN(CC)c1ccc2c(C)cc(=O)oc2c1
active: [4] 59.3 µM | [6] 20 µM | [14] 30.6 µM | [15] 27.2 µM | [17] 3.63 µM
not listed: [13] | [16] | [19]
inactive: all other assays above

CCCCNc1ccccc1
not listed: [1] | [5] | [10] | [13] | [16] | [19]
inactive: all other assays above

CC(Cc1ccc(O)c(O)c1)C(C)Cc1ccc(O)c(O)c1 (stereo not drawn)
inactive: [2] | [18]
active: [1] 19 µM | [3] 55.3 µM | [4] 22.8 µM | [15] 19.3 µM | [17] 6.87 µM
